Calls of active or inactive are those of the source. Unless noted, no rule for the calls is given here.
What was measured:
[1] = resazurin metabolic signal in HepG2 cells – cell-based, resazurin fluorescence, 24 h, PK04 Diversity Set, profiling panel (AID 1172); details: HepG2 viability, higher = more signal; also: test concentration not given here
[2] = budding yeast growth changes without added modifier – OD600, strain BY4716, 24 h, basal condition, primary screen (AID 1173); details: S. cerevisiae BY4716 growth, OD600, 24 h; higher = more signal, called active from +8 up or from −8 down
[3] = viability profiling in MM1S myeloma cells – cell-based, resazurin fluorescence, basal, 24 h, PK04 Diversity Set, profiling panel (AID 1174); details: higher = more signal, called active from +8 up or from −8 down;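 also: MM1S multiple myeloma cell line; test concentration not given here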
[4] = biological target: Dihydroorotate dehydrogenase (quinone), mitochondrial (Plasmodium falciparum (isolate 3D7)) (UniProt Q08210); test: inhibition of P. falciparum DHODH – biochemical, C-terminal His tag, absorbance 600 nm, primary screen (AID 1175); details: PfDHODH enzyme, DCIP absorbance 600 nm; higher = more signal, called active from +8 up or from −8 down;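 also: recombinant parasite enzyme with a five histidine tag at its C terminus; test concentration not given here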
[5] = inhibition of PAO1 biofilm formation – strain PAO1, LB-PBS medium, absorbance 600 nm, primary screen (AID 1176); also: test concentration not given here; details: P. aeruginosa PAO1 growth/biofilm, A600, 12 h; higher = more signal
[6] = growth modulation of vineyard yeast isolate – strain RM11-1a, OD600, basal, 24 h, primary screen (AID 1177);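 also: cultures grown under basal conditions with no added stressor; test concentration not given here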; details: S. cerevisiae RM11-1a growth, OD600, 24 h; higher = more signal, called active from +8 up or from −8 down
[7] = growth of efflux-deficient E. coli DRC39 – strain DRC39, OD650, 24 h, E. coli filamentation inducers, primary screen (AID 1178);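 also: growth measured as culture turbidity by optical density at 650 nm; test concentration not given here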; details: E. coli DRC39 acrAB, higher = more signal, called active from +8 up or from −8 down
[8] = growth of efflux-deficient E. coli DRC39 – strain DRC39, OD650, 48 h, E. coli filamentation inducers, primary screen (AID 1179);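 also: screen aims at cell division blockers that make cells filament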; details: E. coli DRC39 delta-acrAB growth, higher = more signal, called active from +8 up or from −8 down
[9] = viability profiling in RPMI8226 myeloma cells – cell-based, resazurin fluorescence, basal, 24 h, PK04 Diversity Set, profiling panel (AID 1180); details: higher = more signal;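 also: RPMI8826 multiple myeloma cell line at 5000 cells per well; test concentration not given here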
[10] = biological target: E3 ubiquitin-protein ligase XIAP (Homo sapiens) (UniProt P98170); test: small molecules binding XIAP protein – biophysical, small-molecule microarray, fluorescence 635 nm, primary screen (AID 1181); details: higher = more signal;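 also: score merges 667 nm emission and signal to noise over triplicate slides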
Sequence of E3 ubiquitin-protein ligase XIAP (Homo sapiens) (P98170 whole entry, looked up): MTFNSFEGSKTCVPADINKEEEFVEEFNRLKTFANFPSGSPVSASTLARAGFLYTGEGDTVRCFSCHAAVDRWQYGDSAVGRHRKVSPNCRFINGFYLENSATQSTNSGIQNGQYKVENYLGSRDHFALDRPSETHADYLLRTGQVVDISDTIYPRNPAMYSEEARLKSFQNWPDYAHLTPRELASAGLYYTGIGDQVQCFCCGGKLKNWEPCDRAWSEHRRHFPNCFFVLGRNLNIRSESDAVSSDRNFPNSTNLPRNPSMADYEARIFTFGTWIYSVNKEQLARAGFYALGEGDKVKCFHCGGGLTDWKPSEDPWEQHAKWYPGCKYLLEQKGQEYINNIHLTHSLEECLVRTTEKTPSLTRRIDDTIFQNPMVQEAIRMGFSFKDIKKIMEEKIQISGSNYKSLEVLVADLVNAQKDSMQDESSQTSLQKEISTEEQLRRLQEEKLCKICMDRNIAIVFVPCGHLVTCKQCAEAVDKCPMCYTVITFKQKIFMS

Sequence of Dihydroorotate dehydrogenase (quinone), mitochondrial (Plasmodium falciparum (isolate 3D7)) (Q08210 whole entry, looked up): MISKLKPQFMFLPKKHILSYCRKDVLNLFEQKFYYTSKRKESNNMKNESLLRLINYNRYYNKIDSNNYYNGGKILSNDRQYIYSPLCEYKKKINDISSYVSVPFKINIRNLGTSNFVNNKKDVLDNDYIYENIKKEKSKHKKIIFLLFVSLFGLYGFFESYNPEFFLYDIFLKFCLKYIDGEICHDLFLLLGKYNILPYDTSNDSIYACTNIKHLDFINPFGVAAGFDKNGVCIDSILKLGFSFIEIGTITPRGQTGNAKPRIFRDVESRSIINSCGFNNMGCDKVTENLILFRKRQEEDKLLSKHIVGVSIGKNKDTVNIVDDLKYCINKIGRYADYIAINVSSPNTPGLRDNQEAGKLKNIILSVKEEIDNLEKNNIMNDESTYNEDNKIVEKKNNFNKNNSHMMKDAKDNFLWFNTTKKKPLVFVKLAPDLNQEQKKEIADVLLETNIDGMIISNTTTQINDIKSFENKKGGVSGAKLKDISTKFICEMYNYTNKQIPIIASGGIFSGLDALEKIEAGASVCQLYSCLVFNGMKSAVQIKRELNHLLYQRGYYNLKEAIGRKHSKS

Structure (SMILES)	z-score [1]	z-score [2]	z-score [3]	composite z-score [4]	z-score [5]	z-score [6]	z-score [7]	z-score [8]	z-score [9]	composite z-score [10]
CC(=O)O[C@H]1C2=C(C(=O)[C@@H]3O[C@@H]31)[C@H]1C(C)O[C@@H]2[C@@]23C(=O)[C@@H]4O[C@@H]4[C@@H](O)C2=CO[C@H](C)[C@@H]13 (stereo not given in full)	0.0072	0.174 (inactive)	-1.01 (inactive)	-0.0495 (inactive)	-0.0812 (inactive)	-0.2 (inactive)	0.223 (inactive)	0.186 (inactive)	-1.12	-0.0454
C[C@@H]1C=CCC(=O)OC[C@H](C)C(=O)OC[C@H]2O[C@H]1C=C[C@H]2O	0.0061	-0.368 (inactive)	0.313 (inactive)	0.603 (inactive)	-0.814 (inactive)	1.14 (inactive)	0.0992 (inactive)	-0.249 (inactive)	0.52	-0.379
CC(CCN1CCc2nc(-c3ccccc3)c(-c3ccccc3)cc2C1)=NO[C@H](C)c1cn([C@@H]2COC[C@H]2O)nn1	-0.233	-0.799 (inactive)	-0.869 (inactive)	-0.0119 (inactive)	0.408 (inactive)	-0.462 (inactive)	0.532 (inactive)	0.705 (inactive)	-0.639	0.063
COC(=O)[C@H](C)NC(=O)CCC1CC(OC(=O)NCc2ccc3c(c2)OCO3)CC2(CCCC(COC(=O)NCCOc3ccccc3)O2)O1 (stereo not given in full)	0.658	-0.565 (inactive)	-0.951 (inactive)	-1.61 (inactive)	0.875 (inactive)	-1.31 (inactive)	-0.388 (inactive)	-0.915 (inactive)	0.891	-0.105
CC(C)CON=C1C[C@@H](O)[C@@H](O)[C@@H]2[C@@H]3C(=O)N(Cc4ccccc4)C(=O)[C@@H]3CC[C@@H]12	0.854	-0.608 (inactive)	0.334 (inactive)	-0.282 (inactive)	-0.495 (inactive)	0.407 (inactive)	0.426 (inactive)	0.918 (inactive)	0.731	-0.242
CC(C)CON=C1C[C@@H](O)[C@@H](O)[C@@H]2[C@@H]3C(=O)N([C@@H](C)c4ccccc4)C(=O)[C@@H]3CC[C@H]12	0.0096	-1.45 (inactive)	-0.0393 (inactive)	-0.0804 (inactive)	0.07 (inactive)	0.351 (inactive)	0.595 (inactive)	0.675 (inactive)	0.333	-0.166
CCOC(=O)NN=C1C[C@@H](O)[C@@H](O)[C@@H]2[C@@H]3C(=O)N(C4CCCCC4)C(=O)[C@@H]3CC[C@H]12	-0.912	0.486 (inactive)	-0.74 (inactive)	0.406 (inactive)	-0.0941 (inactive)	0.0422 (inactive)	-0.43 (inactive)	-0.358 (inactive)	-0.927	-0.0246
C[C@@H]1C=CCC(=O)OC[C@H](C)C(=O)N2CCC[C@H]2C(=O)OC1	0.613	0.516 (inactive)	-0.0084 (inactive)	-0.697 (inactive)	-0.549 (inactive)	0.21 (inactive)	0.686 (inactive)	0.528 (inactive)	0.575	-0.0416
CC(=O)OC[C@H]1O[C@H](CC=NOC[C@@H](C)[C@H](OCc2ccccc2)C(C)C)C=C[C@@H]1OC(C)=O	0.643	0.904 (inactive)	-0.473 (inactive)	-0.298 (inactive)	0.0738 (inactive)	-0.0321 (inactive)	0.204 (inactive)	0.193 (inactive)	0.692	-0.0571
Cc1cc2c(nc1C)CCCN2CC(C)ON=C1[C@H]2CCn3c(=O)n(-c4ccccc4)c(=O)n3[C@H]2[C@H](O)[C@@H]2O[C@H]12 (stereo not given in full)	-0.942	-0.286 (inactive)	-0.222 (inactive)	-0.153 (inactive)	0.381 (inactive)	-0.488 (inactive)	-1.05 (inactive)	-1.98 (inactive)	-0.745	0.0483
O=C(NN=C1C[C@@H](O)[C@@H](O)[C@@H]2[C@@H]3C(=O)N(c4ccc(F)cc4F)C(=O)[C@@H]3CC[C@@H]12)OCc1ccccc1	0.801	0.207 (inactive)	0.442 (inactive)	-0.192 (inactive)	-1.09 (inactive)	1.01 (inactive)	0.502 (inactive)	0.873 (inactive)	0.508	-0.27
C=CCC(OC(C)=O)[C@@H]1[C@@H](N(Cc2cc3ccccc3o2)C(=O)Cc2ccc(F)cc2)c2cc(OCCCO)ccc2N1C(=O)Cc1ccc(OC)cc1 (stereo not given in full)	0.217	-0.449 (inactive)	0.301 (inactive)	-1.66 (inactive)	0.632 (inactive)	-0.711 (inactive)	-0.201 (inactive)	-0.416 (inactive)	-0.115	0.0769
COC(=O)[C@@H]1CC[C@H](C)[C@@H](c2ccc(C)cc2)N1C(=O)c1ccc(C=NOC[C@@H](O)COCc2ccco2)cc1	-0.609	-0.346 (inactive)	-1.06 (inactive)	0.13 (inactive)	0.147 (inactive)	0.0787 (inactive)	0.462 (inactive)	0.663 (inactive)	-1.49	-0.0891
COCCNC(=O)OCC1CCCC2(CC(OC(=O)NCCc3ccc(F)cc3)CC(CCC(=O)N[C@@H](C)C(=O)OC)O2)O1 (stereo not given in full)	0.864	-0.183 (inactive)	0.899 (inactive)	-0.0746 (inactive)	0.262 (inactive)	0.684 (inactive)	0.963 (inactive)	1.16 (inactive)	1.07	-0.216
CC(C)C[C@@H]1NC(=O)[C@H]2C[C@@H](C(=O)O)[C@@H](c3ccc(O)cc3)N2C1=O	0.374	0.0437 (inactive)	0.816 (inactive)	0.425 (inactive)	-0.86 (inactive)	1.58 (inactive)	-0.139 (inactive)	-0.456 (inactive)	0.453	-0.125
CCOC(=O)[C@H](Cc1ccccc1)NC(=O)CCC1CC(OC(=O)NCc2ccc3c(c2)OCO3)CC2(CCCC(COC(=O)NCc3cccc(C(F)(F)F)c3)O2)O1 (stereo not given in full)	-0.302	-1.17 (inactive)	1.12 (inactive)	-2.76 (inactive)	-0.813 (inactive)	0.234 (inactive)	-1.21 (inactive)	-0.793 (inactive)	0.352	0.309
CCc1cc2c(nc1CC)CCN(CCC(C)=NOC[C@@H](O)[C@H]1O[C@@H]3OC(C)(C)O[C@@H]3[C@H]1O)C2	-0.595	0.0824 (inactive)	-0.244 (inactive)	-0.439 (inactive)	0.535 (inactive)	-0.752 (inactive)	0.548 (inactive)	-0.953 (inactive)	-0.269	-0.365
C/C=C\[C@@H](NCc1ccccc1Br)[C@@H](O)Cc1ccccc1	-0.391	-9.3 (active)	-0.393 (inactive)	-2.11 (inactive)	-1.61 (inactive)	-0.572 (inactive)	-0.179 (inactive)	-1.18 (inactive)	-0.645	0.0785
O=C1[C@H]2[C@H]3[C@H](O)[C@H](O)CC(=NOCc4ccccc4)[C@H]3CC[C@H]2C(=O)N1c1ccc(F)cc1F	1.15	-1.51 (inactive)	-0.254 (inactive)	-0.738 (inactive)	0.328 (inactive)	-0.645 (inactive)	0.586 (inactive)	0.535 (inactive)	1.28	0.104
CCCC[C@@H](O)C1=C(C)C[C@H]2C(=O)N(Cc3ccccc3)C(=O)[C@H]2[C@H]1CO	-0.31	-3.87 (inactive)	-0.327 (inactive)	-2.65 (inactive)	0.27 (inactive)	0.161 (inactive)	0.11 (inactive)	0.183 (inactive)	-0.287	-0.0911
CCOC(=O)NN=C1C[C@@H](O)[C@@H](O)[C@@H]2[C@@H]3C(=O)N(CC)C(=O)[C@@H]3CC[C@@H]12	-0.0886	0.398 (inactive)	-0.621 (inactive)	-0.538 (inactive)	-0.331 (inactive)	-0.823 (inactive)	-0.145 (inactive)	-0.325 (inactive)	-0.423	-0.105
CN(C)CCCNC(=O)[C@@H]1c2ccccc2C(=O)N(Cc2ccccc2)[C@H]1c1ccc(CO)cc1	-0.309	0.0396 (inactive)	0.499 (inactive)	-0.303 (inactive)	-0.233 (inactive)	0.075 (inactive)	-0.0194 (inactive)	-0.136 (inactive)	0.791	-0.0926
COc1cccc([C@@H]2Oc3ccc(Br)cc3C(=O)[C@H]2O)c1	-0.41	-14.5 (active)	-1.99 (inactive)	-0.071 (inactive)	-0.0782 (inactive)	-0.361 (inactive)	0.255 (inactive)	0.139 (inactive)	-1.02	-0.391
COC(=O)C1=CCC(c2cccc(Cl)c2)O1 (stereo not given)	-0.0749	-3.58 (inactive)	-0.232 (inactive)	-0.861 (inactive)	0.216 (inactive)	-0.695 (inactive)	-0.0684 (inactive)	-0.0113 (inactive)	-0.646	-0.0962
COC(=O)[C@H]1COC(c2ccc(OCCCO)cc2)=N1	-0.652	-0.928 (inactive)	0.107 (inactive)	0.335 (inactive)	0.149 (inactive)	-0.286 (inactive)	0.057 (inactive)	-0.645 (inactive)	0.492	-0.103
CC(C)N1CC=CC23O[C@@H]4C=CCCOC(=O)C4[C@H]2C(=O)N(CCCCCCO)[C@@H]3C1=O (stereo not given in full)	0.973	0.948 (inactive)	0.98 (inactive)	-0.0439 (inactive)	0.109 (inactive)	0.638 (inactive)	0.66 (inactive)	0.541 (inactive)	0.937	0.694
